Assay results as given in PubChem BioAssay AID720709 (National Center for Advancing Translational Sciences (NCATS), 2013).
The campaign covered roughly 360,000 compounds. About 520 (0.14%) were called active. Inconclusive results (about 3%) are left out. Calls follow the shape of the dose curve; as a rule, active = well fitted inhibition curve with a large enough effect; inconclusive = small, poorly fitted or top-dose-only effect; inactive = no such curve, though single readings can be large or run the other way. The list comes from a sample in which actives are over-represented; it also holds similar structures and randomly drawn compounds.

Target: Rap guanine nucleotide exchange factor 3 (Homo sapiens) (UniProt O95398)
Assay: qHTS for Antagonist of cAMP-regulated guanine nucleotide exchange factor 3 (EPAC1): primary screen; also: nearly all actives have a fitted effect of over 50% in size;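 as to activity change, negative = inhibition: plate controls were vehicle for no effect and positive control for full effect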
Conditions: EPAC1 GEF assay, Rap1b-BODIPY-GDP exchange fluorescence; series mostly up to 115 µM; activity change, negative = inhibition: at the top concentration
Excerpt: In multi-cellular eukaryotic organisms, the effects of cAMP are transduced by two ubiquitously-expressed intracellular cAMP receptors, the classic protein kinase A/cAMP-dependent protein kinase (PKA/cAPK) and the more recently discovered exchange protein directly activated by cAMP/cAMP-regulated guanine nucleotide exchange factor (EPAC/cAMP-GEF). Both PKA and EPAC are ubiquitously expressed in all tissues, and an increase in intracellular cAMP levels will lead to the activation of both PKA and EPAC. Therefore, careful dissections of the individual role and relative contribution of EPAC and PKA within the overall cAMP signaling in various model systems are critical for further elucidating the mechanism of cAMP signaling. To date no EPAC-specific antagonists and agonist, as well as isoform-specific agonists have been reported, and developing EPAC-specific pharmacological probes to determine the physiological functions that EPAC play in the overall cAMP-mediated signaling remains a major challenge within the research field. Furthermore, identified regulators of EPAC may lead to new mechanism-based therapeutic strategies specifically targeting the EPAC / cAMP-signaling components as EPAC has been implicated to play important roles in major human pathological conditions such as diabetes, heart disease, and cancer. This qHTS will be used to screen the Molecular Libraries Small Molecule Repository (MLSMR) as a concentration-titration series using the NCGC unique quantitative screening (qHTS) platform to find inhibitors for EPAC1. In addition, this assay will also be used as a counterscreen for the EPAC2 qHTS. This fluorescent based assay is developed and validated for EPAC1 that measures exchange using EPAC effector Rap1 complex with BODIPY-GDP, a GDP analog with a tethered fluorophores. Inhibitors are identified by monitoring the change in fluorescence signal as the exchanged free BODIPY-GDP has a reduced fluorescence compared to Rap1-bound BODIPY-GDP. Decrease in signal (inhibition) is the desired outcome for the EPAC1 antagonist while no activity in this assay is desired for the EPAC2 antagonist counterscreen. de Rooij, J., Zwartkruis, F. J., Verheijen, M. H., Cool, R. H., Nijman, S. M., Wittinghofer, A., and Bos, J.L. (1998) Nature 396, 474-477 [2] Kawasaki, H., Springett, G. M., Mochizuki, N., Toki, S., Nakaya, M., Matsuda, M., Housman, D. E., and Graybiel, A. M. (1998) Science 282, 2275-2279 NIH Chemical Genomics Center [NCGC] NIH Molecular Libraries Probe Centers Network [MLPCN] MLPCN Grant: NS066510 Assay Submitter (PI): Xiaodong Cheng, The University of Texas, Medical Branch
Briefly, three uL of reagents (100 nM EPAC1, 250 nM RAP1B-BODIPY-GDP, 50 uM GDP) were dispensed into a 1536-well Greiner black solid-bottom medium binding assay plate. Controls and test compounds (23 nL) were transferred to the plate via a Kalypsys pin tool equipped with a 1536-pin array. The plates were centrifuged at 1,000 rpm for 15 seconds followed by 5 minute incubation at room temperature. The assay plates were read at 5 minute intervals for 30 minutes in the ViewLux plate reader using 480nm excitation and 540nm emission filters. The results were normalized to the […] positive control ATA and DMSO.
Potency is read from the fitted curve at half-maximal effect.

Chain of Rap guanine nucleotide exchange factor 3 (Homo sapiens) (O95398 whole entry, looked up): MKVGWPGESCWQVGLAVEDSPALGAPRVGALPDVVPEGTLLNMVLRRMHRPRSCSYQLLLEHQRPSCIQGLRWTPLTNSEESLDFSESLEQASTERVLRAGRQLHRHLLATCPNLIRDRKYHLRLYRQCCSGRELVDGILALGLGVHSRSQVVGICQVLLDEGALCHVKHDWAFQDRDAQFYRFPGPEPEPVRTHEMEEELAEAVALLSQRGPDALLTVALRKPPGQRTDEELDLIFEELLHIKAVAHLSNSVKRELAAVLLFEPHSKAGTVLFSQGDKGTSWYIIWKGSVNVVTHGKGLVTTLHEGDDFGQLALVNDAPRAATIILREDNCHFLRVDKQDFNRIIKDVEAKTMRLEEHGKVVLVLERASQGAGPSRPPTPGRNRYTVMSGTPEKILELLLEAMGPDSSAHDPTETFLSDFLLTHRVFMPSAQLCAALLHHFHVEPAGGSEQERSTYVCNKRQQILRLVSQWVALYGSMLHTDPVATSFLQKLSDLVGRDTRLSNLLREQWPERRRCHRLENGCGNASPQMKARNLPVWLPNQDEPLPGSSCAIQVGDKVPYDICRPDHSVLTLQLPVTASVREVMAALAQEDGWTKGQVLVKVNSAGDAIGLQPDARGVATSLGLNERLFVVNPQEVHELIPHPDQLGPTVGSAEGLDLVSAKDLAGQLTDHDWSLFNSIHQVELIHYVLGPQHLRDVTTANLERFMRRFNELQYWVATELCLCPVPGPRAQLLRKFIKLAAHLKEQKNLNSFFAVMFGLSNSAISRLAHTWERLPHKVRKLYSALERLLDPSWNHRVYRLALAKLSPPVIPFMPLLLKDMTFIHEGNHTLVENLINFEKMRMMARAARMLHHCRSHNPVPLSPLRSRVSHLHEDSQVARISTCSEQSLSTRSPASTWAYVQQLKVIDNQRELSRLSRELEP

Activity change, negative = inhibition, inactive:
CN(C)C1CN(Cc2cn(Cc3ccccc3)nn2)S(=O)(=O)C1 (stereo not drawn) -19.8%, O=C(Nc1ccc(F)cc1)C(CCc1ccccc1)N1CCN(CC(=O)N2CCCC2)CC1 (stereo not drawn) 1.09%, CCCCCn1nnnc1-c1nc2cc3ccccc3cc2[nH]c1=O -10.4%, CCOC(=O)c1c(C)[nH]c(C(=O)OCC(=O)N2CCCC2=O)c1C -3.83%, COC(=O)C[C@@H]1C=C[C@@H](NS(=O)(=O)c2cccc(OC)c2)[C@@H](CO)O1 -27.2%, COc1cccc(-c2nc3nc(C)cc(C)n3c2NC2CCCCC2)c1 -3.19%, CCCCC(O)C1=C[N+](=O)CC=C1 (stereo not drawn) 14.4%, CC(C)C[C@@H]1COc2cc(N3CCC[C@@H]3CO)ccc2S(=O)(=O)N1 21.2%, C#CCOCCOCCOCCNc1nc(N2CCN(C(=O)[C@H](CO)n3cc([C@@H](N)C(C)C)nn3)CC2)nc(N2CCN(C(=O)[C@H](CCC(=O)O)n3cc([C@@H](N)[C@H](C)CC)nn3)CC2)n1 -7.4%, Cc1ccc(S(=O)(=O)N2CC3C(=O)C[C@@H](c4ccccc4Cl)N(S(=O)(=O)c4ccc(C)cc4)C3CC2c2ccccc2)cc1 (stereo partly drawn) 0.258%, CCCCN1C(=O)C(CC(=O)NCc2cccs2)CC(C(=O)N2CCCCCC2)=C1C (stereo not drawn) 3.73%, COC(=O)C[C@@H]1C=C[C@@H](NC(=O)c2cccnc2)[C@@H](CO)O1 -6.55%, COc1ccc(N2c3ccccc3CN(Cc3ccccc3)[C@@H](C)[C@H]2Cc2ccc(-c3ccccc3)cc2)cc1 18.8%, CCOc1ccc(CCN2C(=S)N([C@@H](CC(C)C)CN3CCC[C@@H]3CN3C(=S)NC[C@@H]3Cc3ccc(O)cc3)C[C@@H]2Cc2ccc(O)cc2)cc1 -20.9%, Nc1[nH]c(C(=O)c2ccccc2)c(-c2ccc(Br)cc2)c1C(=O)NC1CC1 -28.1%, O=C1Nc2ccccc2-n2nnnc2C1N1CCN(c2cccc(C(F)(F)F)n2)CC1 (stereo not drawn) -11.1%, Cc1cc(Br)cn2c(Cc3ccccc3C(F)(F)F)c(-c3ccc(Cl)cc3)nc12 -8.75%, CCc1nnc(NS(=O)(=O)c2ccc(NC(=S)NC(=O)c3cccs3)cc2)s1 -18.7%, CCOC(=O)[C@]12CCC=C1N(Cc1ccccc1)C(=O)[C@H](CC(=O)N1CCCC1)C2 -6.85%, COc1ccc2c(C)c(CCC(=O)NC3CC3)c(=O)oc2c1C -3.71%, CCNC(=O)c1cc2c(c(-c3cccc(-c4cncnc4)c3)n1)[C@H](CCO)N(C(C)=O)C2 -10.6%, COC(=O)[C@]12CCCCC=C1N(Cc1ccc3c(c1)OCO3)C(=O)[C@H](CC(=O)N1CCOCC1)C2 -8.74%, Cc1ccc(S(=O)(=O)N2CCC(=O)N([C@H](COCc3ccccc3)C(C)C)CC2)cc1 9.8%, COC(=O)C1=CN(c2c(C)cc(C)cc2C)C(N)=C(C#N)C1c1cccc(F)c1 (stereo not drawn) 7.23%, Fc1cccc(Cc2c(-c3ccc(Cl)cc3)nc3ccc(Cl)cn23)c1 -25.5%, COC(=O)[C@@]12C[C@@H](CC(=O)N3CCCCC3)C(=O)N(Cc3ccc4c(c3)OCO4)C1=CCC(C)(C)C2 5.33%, CC(C)C[C@H]1CNC(=O)C(=O)N1C[C@@H]1CCCN1C[C@H](Cc1ccccc1)N1C[C@H](CC(C)C)N(CC2CCCCCC2)C(=O)C1=O 18.3%, C=C1C(=O)[C@]23C[C@H]1CCC2[C@@]1(C)C(C[C@@H]3O)[C@](C)(C(=O)O)CC[C@@H]1O (stereo partly drawn) -21.7%, COCCNC(=O)c1cc2c(Br)ccc(Br)c2nc1N -20.9%, CC1=C(C(=O)N(C(C)C)C(C)C)CC(CC(=O)NCCCCc2ccccc2)C(=O)N1CCC1=CCCCC1 (stereo not drawn) -21.9%, O=C(NCc1ccccc1)C1c2ccccc2OCC(=O)N1C1CC1 (stereo not drawn) -2.01%, CCOC(=O)[C@]12CCCC=C1N(Cc1ccc3c(c1)OCO3)C(=O)[C@H](CC(=O)NCc1cccs1)C2 -8.51%, CCc1nnc(NS(=O)(=O)c2ccc(NC(=O)c3cccc(OC(F)(F)C(F)F)c3)cc2)s1 6.32%, O=S1(=O)CC(N2CCN(CCO)CC2)CN1Cc1cn(Cc2cccc(Cl)c2)nn1 (stereo not drawn) -1.43%, COc1ccc([C@H]2CC(=O)C[C@@H](CCn3cc(CC4CCCC4)nn3)O2)cc1 4.12%, CCOc1ccc(C(=O)Nc2ccc(S(=O)(=O)Nc3cc(C)on3)cc2)cc1 -4.54%, COc1cccc(CNC(=O)[C@@H]2CCCN2C(=O)[C@@H]2CCCN2C(=O)c2ccccc2)c1 -7.07%, COC(=O)[C@@]12C[C@@H](CC(=O)NCc3cccc(C(F)(F)F)c3)C(=O)N(Cc3ccco3)C1=CCC(C)(C)C2 -20.9%, CC1CN(C(=O)c2ccccc2NS(=O)(=O)c2cccc([N+](=O)[O-])c2)CC(C)O1 (stereo not drawn) -6.5%, Cn1cnc(S(=O)(=O)N2C[C@@H](O)COC[C@@H]3O[C@H](CC(=O)NC4CCC4)CC[C@H]32)c1 -13.4%, CC(=O)N1Cc2cc(C(=O)NCc3cccc(F)c3)nc(-c3cccc(C4=CCCCC4)c3)c2[C@H]1CCO -17.1%, Cc1cccc(C)c1NC(=O)C(c1cccc2ccccc12)n1c(=O)c(-c2ccco2)nc2ccccc21 (stereo not drawn) -20.9%, COC(=O)C1(C(=O)OC)C/C=C\CN(S(=O)(=O)c2ccccc2[N+](=O)[O-])CCC1 -24.3%, O=C1NC[C@H](CCCCN2C[C@H](Cc3ccc(O)cc3)N(CCc3ccccc3)C(=O)C2=O)N(CCc2ccccc2)C1=O -12.9%, Nc1nc2ncccn2c1-c1ccccc1 -20.8%, CCOC(=O)[C@]12CCCC=C1N(CCC1=CCCCC1)C(=O)[C@H](CC(=O)N1CCOCC1)C2 -4.03%, CCOC(=O)[C@]12CCCC=C1N(Cc1ccc3c(c1)OCO3)C(=O)[C@H](CC(=O)N1CCN(C(=O)c3ccco3)CC1)C2 -27.1%, CC(C)(O)C1=C[N+](=O)CC=C1 9.18%, C#CCNC(=O)C[C@@H]1C[C@@]2(C(=O)OCC)CCCC=C2N(Cc2ccco2)C1=O -7.54%, O=c1[nH]c(SCc2cccc(F)c2)nc2ccccc12 -4.22%, COc1ccc(C(C(=O)NCc2ccccc2)n2c(=O)c(-c3ccccc3)nc3ccccc32)cc1 (stereo not drawn) -4.62%, CCCCNC(=O)OC1CC2CC1[C@H]1CCCCN1C2=O (stereo partly drawn) -17.4%, O=C1C(Sc2cccc(F)c2)=C[C@@]2(O)CC[C@@H](O)[C@]1(Sc1cccc(F)c1)[C@H]2O -1.01%, COc1cc(OC)cc(C2=Cc3ccccc3C(CC(=O)c3ccco3)N2c2ccc(-c3cnc(OC)nc3)cc2)c1 (stereo not drawn) -2.98%, O=C(NCc1ccccn1)[C@@H]1CCCN1C(=O)[C@@H]1CCCN1C(=O)c1ccccc1 -19.8%, CC(C)C[C@@H]1Cc2[nH][nH]c(=O)c2[C@H](CCc2ccccc2)O1 -20%, Cc1ccc(S(=O)(=O)N2[C@@H](Cc3ccccc3)CO[C@H]2CC(=O)OCc2ccccc2)cc1 5.33%, CCOC(=O)C1C(C)C(C(C)(C)C)N(S(=O)(=O)c2ccc(C)cc2)C1c1ccccc1 (stereo not drawn) -11.1%, CN(Cc1cn(Cc2ccc(C(F)(F)F)cc2)nn1)C1CN(Cc2cn(Cc3ccc(C(F)(F)F)cc3)nn2)S(=O)(=O)C1 (stereo not drawn) -28.3%, CCOC(=O)[C@]12CCCC=C1N(CCC1=CCCCC1)C(=O)[C@H](CC(=O)N1CCSCC1)C2 -11.1%, CCCCNC(=O)C[C@@H]1C[C@@]2(C(=O)OCC)CCC=C2N(Cc2cccc3ccccc23)C1=O 5.54%, CCCCOCCCNC(=O)C[C@@H]1C[C@@]2(C(=O)OC)CCCCC=C2N(CCC2=CCCCC2)C1=O -20.6%, O=C(C(=O)N1CCN(c2ccccc2)CC1)c1ccc2c(c1)OCO2 1.25%

Potency, active:
CC(C)c1ccc2c(c1)c(SC(C)(C)C)c(CC(C)(C)C(=O)O)n2Cc1ccc(Cl)cc1 25.1 µM, Cc1c(CC(=O)N2CCN(C(=O)C3COc4ccccc4O3)CC2)c(=O)oc2c(O)c(O)ccc12 (stereo not drawn) 100 µM, COc1ccc(C(=O)Nc2cccc(/C=C(/CCC(=O)O)c3nc4ccccc4s3)c2)cc1 35.5 µM, COc1ccc(C2=NN(c3nc4ccccc4s3)C(=O)C2)cc1 79.4 µM, O=C(Nc1ccc(S(=O)(=O)Nc2nccs2)cc1)c1cc(-c2ccncc2)nc2ccccc12 79.4 µM
